Only some compounds are listed: those with a hit (about 4.1% of all), similar ones and a draw of the others.
PfM18AAP inh – blocks P. falciparum M18 aspartyl aminopeptidase. AID 1822. 290,000 compounds, 1.2% hits. inhibition, % at 7.35 µM. recombinant PfM18AAP, H-Glu-NHMec fluorogenic cleavage;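 active means inhibition above the campaign mean inhibition over all tested compounds plus 3 SD, cut at about 28% in these data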;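 further: 0% = plate median of test compound wells and 100% = 2 mM ZnCl2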
ALR inh – blocks human ALR sulfhydryl oxidase activity; P55789; purified ALR, DTT oxidation, H2O2 HRP-luminol luminescence; inhibition, % (test concentration not listed); 290,000 compounds, 3.8% hits; AID 485317;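 active means mean replicate inhibition above about 79%, with every replicate also reaching it, limit read from the data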
IDE cell inh – cellular human IDE inhibition; HEK cells, FAbetaB cleavage, fluorescence polarization; inhibition, % at 5.59 µM; 320,000 compounds, 0.41% hits;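 active means percent inhibition above the average of all tested compounds plus 3 SD, set per screening campaign, cut at about 16% in these data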;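 further: IDE supplied by intact live HEK cells; FP after avidin binding of uncleaved biotin substrate so inhibition keeps polarization high; 0% = DMSO wells and 100% = 60 µM reference IDE inhibitor Ii1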
Target sequence (P14735 whole entry, looked up): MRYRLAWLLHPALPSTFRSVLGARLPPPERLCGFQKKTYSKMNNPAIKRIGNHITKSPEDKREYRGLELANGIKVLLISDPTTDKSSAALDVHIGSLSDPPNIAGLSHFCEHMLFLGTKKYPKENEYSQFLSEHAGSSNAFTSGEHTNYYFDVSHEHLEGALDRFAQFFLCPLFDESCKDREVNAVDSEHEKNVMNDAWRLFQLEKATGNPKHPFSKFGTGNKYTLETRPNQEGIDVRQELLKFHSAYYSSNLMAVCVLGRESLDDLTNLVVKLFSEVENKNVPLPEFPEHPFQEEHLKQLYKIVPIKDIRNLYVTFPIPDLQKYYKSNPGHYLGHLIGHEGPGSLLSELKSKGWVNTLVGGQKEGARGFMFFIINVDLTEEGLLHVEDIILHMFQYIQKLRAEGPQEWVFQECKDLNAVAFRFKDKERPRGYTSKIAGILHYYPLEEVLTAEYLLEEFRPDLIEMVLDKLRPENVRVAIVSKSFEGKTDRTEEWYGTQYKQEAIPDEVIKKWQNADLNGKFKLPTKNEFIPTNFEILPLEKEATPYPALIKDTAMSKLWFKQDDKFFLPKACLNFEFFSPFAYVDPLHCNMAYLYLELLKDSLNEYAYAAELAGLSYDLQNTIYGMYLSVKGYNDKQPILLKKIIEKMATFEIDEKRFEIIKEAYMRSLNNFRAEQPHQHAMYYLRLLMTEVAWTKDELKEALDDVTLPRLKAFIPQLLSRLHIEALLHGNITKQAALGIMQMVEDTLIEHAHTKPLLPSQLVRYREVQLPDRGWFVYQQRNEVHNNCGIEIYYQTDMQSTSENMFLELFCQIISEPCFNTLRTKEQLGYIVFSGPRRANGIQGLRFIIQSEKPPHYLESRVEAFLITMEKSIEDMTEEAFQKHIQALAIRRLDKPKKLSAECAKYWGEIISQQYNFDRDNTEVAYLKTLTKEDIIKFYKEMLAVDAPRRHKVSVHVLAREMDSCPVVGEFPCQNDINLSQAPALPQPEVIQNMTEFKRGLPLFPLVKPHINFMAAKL
PolyA inh – yeast polyadenylation inhibition | S. cerevisiae SKY197-pL101 polyadenylation reporter, beta-gal luminescence; efflux-impaired pdr1/pdr3 knockout yeast; score 100 = 6 SD above DMSO | activity score, % at 12 µM | 300,000 compounds, 0.02% hits | AID 1875;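 active means lowest replicate activity score at least 50, where 100 means six control SD above control mean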;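 further: yeast exposed to compound for 9 h at 30 °C; higher score means more reporter readthrough which indicates perturbed polyadenylation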
IDE cell activ – activators of human insulin-degrading enzyme in cells. 340,000 compounds, 0.073% hits. activation, % at 5.96 µM. HEK cells, FAbeta-B cleavage, fluorescence polarization; 0% vehicle, 100% cell-free pure enzyme wells;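 active means activation above the mean of all tested compounds plus 3 SD, set per screening campaign, cut at about 17% in these data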
CaV13 ICDI inh – Disruptors of the CACNA1D IQ motif to Ca2+-dependent inactivation inhibitor domain association, primary screening, Förster resonance energy transfer in intact living …. HEK cells, CFP/YFP FRET ICDI-IQ, plate reader, 10 min; percent FRET-ratio fall versus neutral wells. AID 743397. 340,000 compounds, 0.098% hits. inhibition, % at 12.3 µM;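 active means mean replicate inhibition of at least 30% and at least 1% of replicates passing that level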;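 further: 0% = median of the neutral control wells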
Active calls of the source: *; . = no result shown.

SMILES	PfM18AAP inh	ALR inh	IDE cell inh	PolyA inh	IDE cell activ	CaV13 ICDI inh
CNC(=O)c1c(NC(=O)C2=COCCO2)sc2c1CCCC2	-0.4	80.8*	-1.0	-12.1	-2.6	.
CC(C)c1ccc(NC2CCCN(C(=O)CCN3CCOCC3)C2)cc1 (stereo unspecified)	-2.4	55.3	-7.6	15.4	0.5	-2.9
O=C1CCCC2=C1Sc1ccc(Cl)cc1N2	30.0*	.	5.1	8.6	-11.6	-4.5
COc1ccc(/C=N/NC(=O)c2ccco2)cc1Cn1nc(C)cc1C	-5.5	77.2*	-0.2	21.7	0.5	-2.6
COc1cccc(/C=N/NC(=S)Nc2cccc(C(=O)O)c2)c1	28.9*	28.3	2.9	-1.7	1.2	14.1
C=CCn1c(N)c(-c2nc3ccccc3n2C)sc1=S	-10.7	89.7*	0.0	-12.5	6.0	-3.1
Cc1ccc(CN2CCSc3ccc(C(=O)NC4CCN(Cc5ccccc5)CC4)cc32)cc1	-17.7	26.9	-7.2	-2.7	4.3	-18.0
Cc1ccc2nc(NCc3ccccc3)[nH]c2c1	7.2	98.6*	4.6	18.0	1.1	-5.2
Cc1cccc(NC(=O)Nc2nnc([C@@H]3C[C@H](O)[C@@H](CO)O3)s2)c1	.	.	.	.	.	-5.8
N#CCCN(C(=O)COC(=O)c1ccc(CNS(=O)(=O)c2ccc(F)c(Cl)c2)cc1)c1ccc(F)cc1	3.7	-3.7	0.6	1.9	6.6	-3.8
CN(C)C(=C(C#N)C#N)N1CCN(c2ccc(Cl)cc2)CC1	-4.4	39.0	0.0	14.1	-6.5	-4.0
COC(=O)CSc1nc(SCc2ccccc2Cl)nc2c1CCCC2	-0.4	-3.5	4.2	-8.1	-2.2	-5.4
Cc1cc(C2C(C#N)=C(N)Oc3n[nH]c(C)c32)c(C)s1 (stereo unspecified)	18.2	17.7	4.9	14.1	6.4	-5.2
COc1ccccc1/C=C1\SC(=S)N(NS(=O)(=O)c2ccc(C)cc2)C1=O	2.4	97.3*	8.4	-31.1	4.7	-15.2
CCOCc1nnc(NC(=O)C2c3ccccc3Oc3ccccc32)s1	-9.4	50.4	2.6	6.7	1.6	-6.5
COCCn1nnnc1SCC(=O)NCc1ccc2c(c1)OCO2	1.1	96.1*	-2.1	12.8	3.9	2.0
CCC(COC)Oc1cc(NCc2ccccc2)c2ncn(C(C)C)c2c1 (stereo unspecified)	.	83.4*	-5.8	.	-1.7	-3.3
Cc1ccc(NC(=O)Cn2c(=O)oc3cc(S(=O)(=O)N4CCC(C)CC4)ccc32)cc1C	2.5	.	3.8	-10.0	-0.3	-6.1
O=C(O)Cc1c(C(=O)O)[nH]c2ccc(C(=O)O)cc12	5.1	.	2.8	-11.9	-2.2	-5.3
Cc1ccc(C(C[N+](=O)[O-])c2c(-c3ccccc3O)[nH][nH]c2=O)cc1 (stereo unspecified)	14.4	86.0*	0.9	-62.6	-11.2	-3.2
CCOc1ccccc1N(C(=O)Nc1ccc(Cl)cc1)C1=NC(C)CS1 (stereo unspecified)	-7.2	-13.3	-3.0	6.0	-1.3	0.4
CCOC(=O)CCCNC(=O)CSc1nc2ccc(OCC)cc2[nH]1	-2.7	-23.0	2.3	-7.9	-1.1	5.8
CC1(C)Cc2c(sc3[nH]c(=S)n(Cc4ccco4)c(=O)c23)CO1	4.8	98.3*	-5.0	-9.6	2.9	-6.1
O=C(O)c1cccc2c(-c3ccccc3)c(-c3ccccc3)[nH]c12	-10.5	98.2*	-0.3	-4.7	3.2	6.6
Cc1ccc(C)c(-n2c(-c3ccc4c(c3)OCO4)n[nH]c2=S)c1	3.2	82.7*	5.3	-4.2	-3.8	-4.0
SMILES	PfM18AAP inh	ALR inh	IDE cell inh	PolyA inh	IDE cell activ	CaV13 ICDI inh
Cc1ccc(NNC(=O)c2c(C)noc2C)cc1Cl	30.0*	53.0	3.3	-57.9	6.5	-4.5
COc1ccc2cc(N=Cc3nc(-c4ccc(C)cc4)oc3O)cnc2c1	-3.3	0.6	1.8	5.2	0.8	-12.3
COC(=O)\C(C(C)=O)=C(/C=C/C=C/C=C/N(C)C)N(C)C	2.0	.	5.6	1.4	2.2	-7.3
CN(C)CCCNC(=O)C1(O)c2cc(Br)ccc2NC(=O)N1c1c(F)cccc1F (stereo unspecified)	5.1	-28.7	-0.6	7.7	0.9	-1.5
COc1ccc2cc3cc(C(=O)NCc4cccnc4)oc3nc2c1	3.7	-13.4	5.4	6.5	-3.6	5.7
Cc1cccc(CNC(=O)C2CCCN(c3nn4c(=O)cc(C)nc4s3)C2)c1 (stereo unspecified)	9.9	-10.0	3.9	-3.4	1.4	-6.6
Cn1c(N)c(Sc2ccc(F)cc2)c(=O)n(C)c1=O	-1.3	-17.8	-1.3	-1.7	5.5	-6.1
Cc1cccc(S(=O)(=O)N(C)C[C@H]2OCc3cnnn3CCCC(=O)N([C@H](C)CO)C[C@H]2C)c1	.	.	.	.	.	-9.7
COc1cccc(-c2nc(CS(=O)CC(=O)NCCCOC(C)C)c(C)o2)c1 (stereo unspecified)	-1.9	98.8*	0.0	2.7	0.2	-5.7
COc1ccc(OC)c(Nc2nc(NCCO)c3ccccc3n2)c1	6.4	58.9	-0.6	67.0*	-0.6	-2.7
Cc1cc(S(=O)(=O)Nc2ccc3ccccc3c2)c(C)s1	-2.0	5.4	0.0	-52.2	3.3	-8.0
Cc1[nH]nc(N)c1N=Nc1ccc(Br)cc1	4.4	-1.3	-5.7	6.9	.	-19.3
O=C(O)c1ccccc1Nc1ccc([N+](=O)[O-])cc1	-11.9	9.1	-13.5	4.8	28.4*	-5.8
COc1ccc(N2C[C@H](CSC)[C@@H](CC(=O)Nc3ccccc3)C2=O)cc1	.	.	.	.	.	-4.6
COc1ccc(N2CCN(C(=O)c3ccc(Br)o3)CC2)cc1	-3.2	83.6*	6.0	-4.2	-0.6	-5.3
COc1ccccc1C(O)(C(=O)NNc1cccc(C)c1)c1ccccc1OC	-0.8	95.4*	0.5	-18.4	3.4	-6.9
Cc1oc(-c2ccccc2F)nc1CS(=O)CC(=O)NC1CC1 (stereo unspecified)	-10.6	99.3*	-1.1	7.0	1.9	-2.7
O=c1[nH][nH]c(-c2ccccc2O)c1C(C[N+](=O)[O-])c1ccc(Br)cc1 (stereo unspecified)	27.4	87.7*	13.2	-17.0	-4.4	-2.6
CCOC(=O)CN1C2=NCCN2c2ccccc21	2.4	.	3.1	5.2	1.2	-4.8
COc1ccc(N2CCN(C(=O)COc3ncnc4ccccc34)CC2)cc1	2.4	.	0.7	-2.8	0.2	10.1
CN(C)c1ccc(NC(=O)c2cnsn2)cc1	1.5	99.2*	1.0	5.4	2.0	-2.7
Nc1ccnn1Cc1cccs1	6.4	-34.0	-7.5	2.0	3.5	2.3
Cc1ccc(CSc2nc3sc(C)c(C)c3c(=O)n2Cc2ccco2)cc1	3.2	96.9*	-2.9	6.6	-1.2	-6.0
